In PubChem BioAssay (NCATS):
Records with an inconclusive call do not appear. A number with no mark means an inactive call. Active and inactive are the calls of the source. The call rests on the fitted dose curve; in most records, active means well fitted cell-killing curve with a large enough effect; inconclusive means small, poorly fitted or top-dose-only effect, or effect the other way; inactive means no such curve, though single readings can be large or run the other way.

Assays:
[1] = Viability qHTS for spleen associated tyrosine kinase inhibitor (SYKi) naive MV4-11 cells (AID 1963823); further: nearly all actives have a fitted effect of over 40% in size
How it was run: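 SYK inhibitor-naive MV4-11 cells, 500 per well, exposed to compounds for 72 hr at 37 C, 5% CO2. Viability read as CellTiter-Glo luminescence after 10 min at room temperature.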

[2] = Viability qHTS for spleen associated tyrosine kinase inhibitor (SYKi) drug resistant MV4-11 cells (AID 1963824); further: nearly all actives have a fitted effect of over 35% in size
How it was run: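 SYK-inhibitor-resistant MV4-11 AML cells were seeded at 500 per well onto compound and cultured 72 hours (37 °C, 5% CO2). CellTiter-Glo was then added, and after 10 min at room temperature, luminescence gave viability.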
Potency means the concentration at half of the fitted maximal effect.

Row | Compound | viability (% of control) [1] | viability, % of control [2] | Potency [1] | Potency [2]
1 | N[C@@H](Cn1ccc(=O)c(O)c1)C(=O)O | 88% [at 4.97 µM] | 98% [at 4.97 µM] | – | –
2 | O=C(c1c2ccccc2cc2ccccc12)N1CCC(N2CCC[C@@H](C(=O)N3CCOCC3)C2)CC1 | – | – | inactive | 16.4 µM (active)
3 | CCn1cc(C2=NOC(C(=O)Nc3c(C)n(C)n(-c4ccccc4)c3=O)C2)c(C)n1 (stereo unspecified) | – | – | inactive | inactive
4 | COc1c2c(c(C)c3c1C(=O)OC3)O[C@@]1(C)CC(O)C(C(C)(C)O)[C@](C)(CCC(=O)O)[C@H]1C2 (stereo partly specified) | – | – | 7.96 µM (active) | 7.09 µM (active)
5 | CN1c2c(nc(N)[nH]c2=O)NC[C@@H]1CNc1ccc(C(=O)N[C@@H](CCC(=O)O)C(=O)O)cc1 | – | – | inactive | inactive
6 | CCC/C=C1\OC(=O)C2=C1CCC(O)C2O (stereo unspecified) | – | – | inactive | inactive
7 | C=C1C(=O)O[C@@H]2/C=C(/C)[C@@H](OC(C)=O)C/C=C(\C)C[C@@H](OC(=O)/C(=C/CO)CO)[C@@H]12 | – | – | 3.99 µM (active) | 3.55 µM (active)
8 | C=C1C(=O)OC2CC3(C)C(O)C(=O)C=C(C)C3CC12 (stereo unspecified) | – | – | 23.1 µM (active) | 7.31 µM (active)
9 | CC(C)CC[C@@H](O)[C@](C)(O)[C@H]1CC[C@@]2(O)C3=CC(=O)[C@@H]4C[C@@H](O)[C@@H](O)C[C@]4(C)[C@H]3CC[C@]12C | – | – | inactive | inactive
10 | CC1(CO)CC2C(O)C3=C(CC(C)(O)C2C1)C(=O)OC3 (stereo unspecified) | – | – | inactive | inactive
11 | O=C1NC2CCc3nc4ccccc4c(=O)n3C2=Nc2ccccc21 (stereo unspecified) | – | – | inactive | inactive
12 | C=C[C@H]1[C@H](O[C@@H]2O[C@H](CO)[C@@H](O)[C@H](O)[C@H]2O)OC=C(C(=O)OC)[C@H]1CCO | – | – | inactive | inactive
13 | CC1(C)CC[C@]2(C(=O)O[C@@H]3O[C@H](CO)[C@@H](O)[C@H](O)[C@H]3O)CC[C@]3(C)C(=CCC4[C@@]5(C)CC[C@H](O[C@H]6O[C@H](CO)[C@@H](O)[C@H](O[C@@H]7O[C@H](CO)[C@@H](O)[C@H](O)[C@H]7O)[C@H]6O)C(C)(C)C5CC[C@]43C)[C@@H]2C1 (stereo partly specified) | 84% [at 9.25 µM] | 95.6% [at 9.25 µM] | – | –
14 | O=Nc1c2[nH]c3ccccc3nc-2c2ccccc12 | – | – | 5.8 µM (active) | 10.3 µM (active)
15 | CS(=O)(=O)N(CC(=O)NCC1CC1)c1cc(C(F)(F)F)ccc1Cl | – | – | inactive | inactive
16 | COc1cc(OC)c(C(=O)/C=C/c2ccccc2)c2c1C=CC(C)(C)O2 | – | – | 10.3 µM (active) | 5.17 µM (active)
17 | N#Cc1cc(F)cc(-c2nc(-c3ccccn3)no2)c1 | – | – | inactive | inactive
18 | Cn1ncc(Cl)c1-c1cc(C(=O)N[C@H](CN)Cc2ccc(F)c(F)c2)oc1Cl | – | – | 2.59 µM (active) | 8.2 µM (active)
19 | COc1cc(NC(=O)c2cc(C3CC3)on2)c(OC)cc1Cl | – | – | inactive | inactive
20 | N#Cc1cc([N+](=O)[O-])c2sc(C(N)=O)[n+]([O-])c2c1 | – | – | 1.84 µM (active) | 1.64 µM (active)
21 | COc1ccc(Oc2c(Cl)cnn(-c3cc(C)cc(C)c3)c2=O)cc1 | – | – | 2.31 µM (active) | 2.06 µM (active)
22 | CCOC(=O)C(CCc1ccccc1)NC1CSC(c2cccs2)CN(CC(=O)O)C1=O (stereo unspecified) | – | – | 25.9 µM (active) | 6.51 µM (active)
23 | C[C@@H]1C(=O)O[C@H](C)[C@H]1C[C@@H](O)[C@](C)(O)[C@H]1CC[C@@]2(O)C3=CC(=O)[C@@H]4C[C@@H](O)[C@@H](O)C[C@]4(C)C3CC[C@]12C (stereo partly specified) | – | – | inactive | inactive
24 | CCN1CCN(Cc2ccc(C(=O)Nc3ccc(C)c(Oc4ccc5c(c4)CC(=O)N5)c3)cc2C(F)(F)F)CC1 | – | – | 5.8 µM (active) | 8.2 µM (active)
25 | CC(C)C(=O)OC[C@H]1O[C@@H](n2ccc(N)nc2=O)[C@](C)(F)[C@@H]1OC(=O)C(C)C | – | – | inactive | inactive
26 | C=C(C)C(=O)O[C@H]1C[C@@](C)(OC(C)=O)[C@@]2(O)CC[C@@](C)(O)[C@H](OC(C)=O)[C@@]23OC(=O)C(COC)=C13 | – | – | 8.93 µM (active) | 11.2 µM (active)
27 | O=C(Nc1ccccc1-c1cn2c(CN3CCNCC3)csc2n1)c1ccc2ccccc2n1 | – | – | 10.3 µM (active) | 20.6 µM (active)
28 | C=CC1C(O[C@@H]2O[C@H](CO)[C@@H](O)[C@H](O)[C@H]2O)OC=C(C(=O)OC)C1Cc1nccc2c1[nH]c1ccccc12 (stereo partly specified) | – | – | inactive | 3.99 µM (active)
